According to PubChem BioAssay:
Active and inactive are the calls of the source.

Key:
[1] = tested on: Plasmodium falciparum Sir2 (PF13_0152, Sir2A); experiment: pfSir2 binders on small-molecule microarrays, primary screen, biochemical, small-molecule microarray, 635 nm fluorescence (AID 1098); conditions: small-molecule microarray binding, fluorescence 635 nm; higher = more signal;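 further: score merges spot fluorescence intensity with its signal-to-noise ratio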
[2] = small-molecule microarray binders of probe aDKK1, primary screen, biochemical, biotinylated probe, 635/667 nm fluorescence (AID 1099); conditions: higher = more signal;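 further: score merges 667nm spot fluorescence with signal to noise across triplicate slides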
[3] = small-molecule microarray binders of probe aCHRDL2, primary screen, biochemical, biotinylated probe, 635/667 nm fluorescence (AID 1100); conditions: higher = more signal
[4] = splicing luciferase reporter signal modulators, primary screen, spliceosome inhibition project, cell-based, HEK293, splice +/- reporter (AID 1101); conditions: luminescence, 24 h, higher = more signal, called active from +8 up or from −8 down;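 further: HEK293 cells carrying a splicing-competent luciferase reporter gene; test concentration not given here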
[5] = target: Fibroblast growth factor 10 (Homo sapiens) (UniProt O15520); experiment: FGF10 binders on small-molecule microarrays, primary screen, biochemical, small-molecule microarray, 635 nm fluorescence (AID 1102); conditions: FGF10 binding, fluorescence 635 nm, higher = more signal
[6] = tested on: glycogen synthase kinase-3 (GSK3A per assay name; protocol says GSK3B); experiment: GSK3 binders on small-molecule microarrays, primary screen, biochemical, small-molecule microarray, 635 nm fluorescence, GSK3A (AID 1103); conditions: small-molecule microarray binding, fluorescence 635 nm; higher = more signal; further: the record names both GSK3A and GSK3B
[7] = target: Epidermal growth factor receptor (Homo sapiens) (UniProt P00533); experiment: EGFR binders on small-molecule microarrays, primary screen, biochemical, small-molecule microarray, 635 nm fluorescence (AID 1104); conditions: EGFR binding, higher = more signal;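 further: score merges 667 nm emission intensity with spot signal to noise over triplicate slides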
[8] = target: Follistatin-related protein 3 (Homo sapiens) (UniProt O95633); experiment: FSTL3 binders on small-molecule microarrays, primary screen, biochemical, small-molecule microarray, 635 nm fluorescence (AID 1105); conditions: FSTL3 binding, higher = more signal;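 further: score merges emission near 667 nm and signal to noise per printed spot across three slides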
[9] = target: Dickkopf-related protein 1 (Homo sapiens) (UniProt O94907); experiment: DKK1 binders on small-molecule microarrays, primary screen, biochemical, small-molecule microarray, 635 nm fluorescence scan (AID 1106); conditions: DKK1 binding, higher = more signal;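 further: score merges emission near 667 nm with signal to noise over three replicate slides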
[10] = tested on: Inhibin beta A chain (activin A); experiment: INHBA (activin A) binders on microarrays, primary screen, biochemical, small-molecule microarray, 635 nm fluorescence scan (AID 1107); conditions: small-molecule microarray binding, higher = more signal;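 further: mouse activin A protein probed at 4.33 µg/mL on printed slides; score merges bound-protein fluorescence near 667 nm with spot signal-to-noise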
[11] = tested on: Human papillomavirus type 1a protein E7 (residues 44-93); experiment: HPV1a E7 fragment binders on microarrays, primary screen, biochemical, small-molecule microarray, residues 44-93, 635 nm fluorescence (AID 1108); conditions: small-molecule microarray binding, fluorescence 635 nm; higher = more signal;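 further: E7 fragment applied at 1 µg/mL in TBST for 1 h at 4 C; score combines spot fluorescence with its signal to noise ratio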
[12] = modulators of HCV replicon luciferase signal, primary screen, HCV replication inhibitor project, Huh7 cells, luciferase reporter (AID 1109); conditions: 48 h, higher = more signal;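 further: huh7 hepatoma cells harbouring a luciferase neomycin HCV replicon reporter; luciferase luminescence as measure of HCV replicon replication; test concentration not given here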
[13] = target: Left-right determination factor 2 (Homo sapiens) (UniProt O00292); experiment: LEFTY2 binders on small-molecule microarrays, primary screen, biochemical, small-molecule microarray, 635 nm fluorescence scan (AID 1110); conditions: LEFTY2 binding, higher = more signal
[14] = target: Calmodulin-1 (Homo sapiens) (UniProt P0DP23); experiment: CALM1 binders on microarrays, EGTA buffer, profiling panel, biochemical, small-molecule microarray, Cy5-labelled CALM1 (AID 1111); conditions: Cy5-CALM1 binding fluorescence, higher = more signal;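 further: labelled calmodulin applied in Tris saline Tween buffer holding calcium plus EGTA and DTT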
[15] = target: Calmodulin-1 (Homo sapiens) (UniProt P0DP23); experiment: calcium-bound CALM1 binders on microarrays, profiling panel, artefact control for SMM control-protein annotation, biochemical, small-molecule microarray, Cy5-labelled CALM1, plus calcium (AID 1112); conditions: Cy5-CALM1 binding fluorescence, higher = more signal;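 further: score merges spot fluorescence with signal to noise from triplicate slides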
[16] = small-molecule microarray binders of probe aWnt5a, primary screen, biochemical, biotinylated probe, 635/667 nm fluorescence (AID 1113); conditions: higher = more signal;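 further: score merges 667 nm fluorescence intensity with signal-to-noise per printed feature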
[17] = small-molecule microarray binders of probe aShh, primary screen, biochemical, biotinylated probe, 635/667 nm fluorescence (AID 1114); conditions: higher = more signal;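 further: probe is biotin-labelled aShh protein from a stem cell growth factor screen; measures binding of labelled protein to compounds printed on the slide; score merges feature fluorescence at 667 nm with signal-to-noise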
[18] = small-molecule microarray binders of probe aNog, primary screen, biochemical, biotinylated probe, 635/667 nm fluorescence (AID 1115); conditions: higher = more signal;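 further: probe is biotinylated aNog protein used at 0.15 µg/mL for 1 h at 4 C; z-score combines 667 nm fluorescence of each spot with its signal to noise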
[19] = target: Torsin-1A-interacting protein 1 (Homo sapiens) (UniProt Q5JTV8); experiment: LAP1 binders from COS7 cell lysate, primary screen, small-molecule microarray, 635/667 nm fluorescence (AID 1116); conditions: COS7-hLAP1 lysate binding, 635 nm fluorescence, higher = more signal
[20] = target: Alpha-bungarotoxin (Bungarus multicinctus) (UniProt P60615); experiment: alpha-bungarotoxin binders on microarray, profiling panel, artefact control for SMM control protein annotation, biochemical, small-molecule microarray, Alexa647 label, 635/667 nm fluorescence (AID 1117); conditions: alpha-BTX-A647 binding fluorescence, higher = more signal
Chain of Alpha-bungarotoxin (Bungarus multicinctus) (P60615 whole entry, looked up): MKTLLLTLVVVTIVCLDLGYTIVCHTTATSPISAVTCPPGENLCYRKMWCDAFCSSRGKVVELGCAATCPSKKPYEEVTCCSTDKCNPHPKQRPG

Chain of Epidermal growth factor receptor (Homo sapiens) (P00533 whole entry, looked up): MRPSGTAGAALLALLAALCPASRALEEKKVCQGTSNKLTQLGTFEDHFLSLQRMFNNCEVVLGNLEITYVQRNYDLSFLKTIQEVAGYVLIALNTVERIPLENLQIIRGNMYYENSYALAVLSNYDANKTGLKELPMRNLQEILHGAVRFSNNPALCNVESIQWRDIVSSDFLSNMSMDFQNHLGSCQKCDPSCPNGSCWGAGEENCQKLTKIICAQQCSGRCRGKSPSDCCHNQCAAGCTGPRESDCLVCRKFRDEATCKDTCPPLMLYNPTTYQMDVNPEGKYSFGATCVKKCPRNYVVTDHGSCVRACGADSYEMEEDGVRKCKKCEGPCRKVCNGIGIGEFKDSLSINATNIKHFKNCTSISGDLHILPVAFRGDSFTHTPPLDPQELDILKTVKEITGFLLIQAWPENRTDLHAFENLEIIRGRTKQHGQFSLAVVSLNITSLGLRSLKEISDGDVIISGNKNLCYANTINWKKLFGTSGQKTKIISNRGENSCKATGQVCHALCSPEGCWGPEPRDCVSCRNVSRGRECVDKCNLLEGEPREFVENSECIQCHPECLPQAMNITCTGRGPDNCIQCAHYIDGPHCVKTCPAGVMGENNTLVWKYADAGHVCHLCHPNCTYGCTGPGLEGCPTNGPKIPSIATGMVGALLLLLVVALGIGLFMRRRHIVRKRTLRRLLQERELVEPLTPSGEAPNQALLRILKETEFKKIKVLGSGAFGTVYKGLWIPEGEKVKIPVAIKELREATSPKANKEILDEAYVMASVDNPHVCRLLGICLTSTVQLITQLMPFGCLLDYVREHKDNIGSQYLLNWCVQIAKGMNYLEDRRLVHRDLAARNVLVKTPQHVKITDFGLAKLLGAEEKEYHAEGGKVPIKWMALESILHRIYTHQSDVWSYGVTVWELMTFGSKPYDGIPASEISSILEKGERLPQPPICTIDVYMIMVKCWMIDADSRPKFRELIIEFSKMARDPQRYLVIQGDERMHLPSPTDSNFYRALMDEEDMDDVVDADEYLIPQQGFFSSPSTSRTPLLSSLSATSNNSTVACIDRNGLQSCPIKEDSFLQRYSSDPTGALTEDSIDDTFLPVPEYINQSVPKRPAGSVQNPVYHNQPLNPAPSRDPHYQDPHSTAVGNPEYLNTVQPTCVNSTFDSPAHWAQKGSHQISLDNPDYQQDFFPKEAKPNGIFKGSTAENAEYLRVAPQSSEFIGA
Chain of Follistatin-related protein 3 (Homo sapiens) (O95633 whole entry, looked up): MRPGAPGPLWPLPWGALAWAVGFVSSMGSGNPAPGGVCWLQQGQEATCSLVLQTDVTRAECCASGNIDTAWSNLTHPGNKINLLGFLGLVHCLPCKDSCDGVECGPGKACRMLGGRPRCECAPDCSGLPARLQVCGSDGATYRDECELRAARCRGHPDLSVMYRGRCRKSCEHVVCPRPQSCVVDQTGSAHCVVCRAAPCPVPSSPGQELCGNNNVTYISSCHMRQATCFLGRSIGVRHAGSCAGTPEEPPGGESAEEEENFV
Chain of Dickkopf-related protein 1 (Homo sapiens) (O94907 whole entry, looked up): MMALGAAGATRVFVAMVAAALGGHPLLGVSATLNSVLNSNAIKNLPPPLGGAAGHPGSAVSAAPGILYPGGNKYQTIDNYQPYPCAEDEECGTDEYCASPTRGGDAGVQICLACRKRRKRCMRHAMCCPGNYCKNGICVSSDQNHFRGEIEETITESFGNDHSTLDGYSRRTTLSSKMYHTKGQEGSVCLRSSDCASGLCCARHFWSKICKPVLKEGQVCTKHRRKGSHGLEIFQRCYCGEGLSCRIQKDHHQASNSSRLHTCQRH
Chain of Fibroblast growth factor 10 (Homo sapiens) (O15520 whole entry, looked up): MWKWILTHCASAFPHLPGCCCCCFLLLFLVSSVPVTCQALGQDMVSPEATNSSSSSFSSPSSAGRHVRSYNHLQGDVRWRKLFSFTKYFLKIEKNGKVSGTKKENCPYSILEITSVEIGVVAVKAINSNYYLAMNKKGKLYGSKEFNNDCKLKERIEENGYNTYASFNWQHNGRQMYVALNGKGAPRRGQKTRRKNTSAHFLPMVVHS
Chain of Left-right determination factor 2 (Homo sapiens) (O00292 whole entry, looked up): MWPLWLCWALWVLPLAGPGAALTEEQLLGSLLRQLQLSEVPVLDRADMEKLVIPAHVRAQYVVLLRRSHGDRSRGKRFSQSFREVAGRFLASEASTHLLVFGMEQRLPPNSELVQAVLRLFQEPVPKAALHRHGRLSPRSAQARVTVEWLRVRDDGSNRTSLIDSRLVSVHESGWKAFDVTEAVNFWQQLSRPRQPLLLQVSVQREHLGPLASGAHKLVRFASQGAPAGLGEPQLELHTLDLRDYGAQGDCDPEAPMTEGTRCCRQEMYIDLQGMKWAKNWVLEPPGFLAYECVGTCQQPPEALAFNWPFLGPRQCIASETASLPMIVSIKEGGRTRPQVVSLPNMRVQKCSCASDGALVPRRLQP
Chain of Torsin-1A-interacting protein 1 (Homo sapiens) (Q5JTV8 whole entry, looked up): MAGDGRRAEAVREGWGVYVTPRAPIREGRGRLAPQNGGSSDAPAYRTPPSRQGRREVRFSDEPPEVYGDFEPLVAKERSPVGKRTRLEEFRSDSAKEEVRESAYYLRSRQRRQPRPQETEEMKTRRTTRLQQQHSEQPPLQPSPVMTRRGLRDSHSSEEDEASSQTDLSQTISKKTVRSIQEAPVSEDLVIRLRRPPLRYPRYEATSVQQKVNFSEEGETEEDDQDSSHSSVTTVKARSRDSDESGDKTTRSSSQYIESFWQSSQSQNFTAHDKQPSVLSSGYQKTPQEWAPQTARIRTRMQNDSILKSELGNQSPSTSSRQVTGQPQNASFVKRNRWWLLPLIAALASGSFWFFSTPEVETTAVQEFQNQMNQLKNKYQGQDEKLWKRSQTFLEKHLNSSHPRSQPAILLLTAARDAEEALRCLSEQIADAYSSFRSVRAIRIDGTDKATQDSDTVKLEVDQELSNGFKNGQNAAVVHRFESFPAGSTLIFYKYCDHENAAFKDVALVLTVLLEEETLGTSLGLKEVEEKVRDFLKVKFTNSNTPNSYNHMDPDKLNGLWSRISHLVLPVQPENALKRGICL

Structure (SMILES) | composite z-score [1] | composite z-score [2] | composite z-score [3] | z-score [4] | composite z-score [5] | composite z-score [6] | composite z-score [7] | composite z-score [8] | composite z-score [9] | composite z-score [10] | composite z-score [11] | z-score [12] | composite z-score [13] | composite z-score [14] | composite z-score [15] | composite z-score [16] | composite z-score [17] | composite z-score [18] | composite z-score [19] | composite z-score [20]
COc1ccc(C(=O)Nc2ccc(CN3C(=O)[C@]4(O[C@H](CCn5cc([C@H](O)c6ccccc6)nn5)[C@@H]([Si](C)(C)c5ccc(OC)cc5)[C@@H]4C)c4ccccc43)cc2)cc1 | 0.789 | 0.294 | 0.824 | -1.41 (inactive) | -0.09 | -0.109 | -0.39 | -0.113 | 0.102 | 1.47 | 0.237 | -4.97 | -0.48 | -0.0217 | 0.187 | 0.158 | -0.453 | 0.0771 | 0.706 | 1.14
COCC(=C=CC[C@@H](O)c1ccccc1OCCO)C[C@@H](O)COCc1ccccc1 | 0.72 | 0.724 | 0.167 | -1.48 (inactive) | 1.21 | 0.732 | -1.19 | -0.268 | -0.466 | 1.24 | -0.0562 | -0.868 | -0.522 | 1.16 | 0.0936 | 0.0158 | 0.536 | 0.998 | 2.56 | -0.18
CCOc1cc(C(O)C2C=CC3C(=O)NC(=O)C3N2Nc2ccccn2)ccc1O (stereo not given) | 0.38 | -0.0596 | -0.0156 | 1.12 (inactive) | 0.592 | 0.156 | 0.28 | 0.189 | 0.107 | 0.925 | -0.357 | 0.294 | 0.205 | 0.384 | -0.108 | -0.198 | -0.117 | 0.0258 | 0.229 | 0.297
CCCC=C(CCC)[C@@H](NS(=O)(=O)CC)c1ccccc1 | 0.903 | 0.303 | 0.726 | -3.42 (inactive) | 0.601 | 1.12 | 0.167 | 0.388 | -0.328 | 0.147 | 1.37 | -2.68 | -0.0866 | 1.37 | 0.855 | 0.0516 | 0.949 | 1.26 | 0.806 | 0.157
CC(C)C(CO)N1C(=O)[C@@H]2[C@H]3C(=O)OCC=C[C@H]3OC23C=CCN(Cn2nnc4ccccc42)C(=O)[C@@H]13 (stereo not given in full) | 0.335 | -0.374 | 0.465 | 0.184 (inactive) | -0.777 | -1.05 | -0.851 | -1.41 | -1.18 | -1.33 | -0.484 | -0.634 | -0.734 | -0.323 | 0.608 | -0.226 | 0.35 | -0.358 | -0.273 | -0.284
O=C1C[C@@](C(=O)NCc2ccccc2)(c2ccc([N+](=O)[O-])cc2)[C@@H](c2ccc(CO)cc2I)N1C1CCCCC1 | 0.838 | 1.78 | 0.652 | -0.551 (inactive) | 0.7 | 1.16 | 0.768 | 1.33 | 0.876 | 0.654 | 1.14 | -2.36 | 0.597 | 0.261 | 0.315 | 0.0733 | 0.192 | -0.175 | 0.52 | 0.414
COC(=O)C(CC#Cc1ccc2c(c1)[C@]1(C(=O)N2)[C@H](C(=O)N2CCc3cc(OC)c(OC)cc3C2)[C@H]2C(=O)O[C@H](c3ccccc3)[C@H](c3ccccc3)N2[C@@H]1c1ccc(OCCO)cc1)C(=O)OC | 1.08 | 0.0138 | 0.415 | -0.291 (inactive) | 1.39 | 1.3 | 0.732 | 0.94 | 0.544 | 0.614 | 1.41 | -1.21 | 0.633 | 1.07 | 0.16 | -0.0236 | -0.159 | -0.198 | 0.254 | 1.08
O=C1C2C=CC(C(O)c3ccccn3)N(Nc3ccccc3)C2C(=O)N1c1ccccc1 (stereo not given) | 0.687 | 0.264 | 0.5 | 0.383 (inactive) | -0.191 | -0.326 | -0.441 | -0.656 | -0.341 | 0.826 | 0.132 | 0.819 | -0.136 | 0.167 | -0.0451 | -0.0758 | -0.291 | 0.0373 | 0.529 | 0.31
C[C@@H]1ON(c2ccccc2)[C@H](c2ccccc2)[C@H]1C(=O)N1C(=O)OC[C@H]1Cc1ccccc1 | 0.342 | -0.327 | -0.503 | -0.34 (inactive) | 0.423 | 0.149 | 0.569 | 0.697 | 0.471 | 0.106 | 1.06 | -0.782 | 0.567 | -0.137 | -0.542 | 0.765 | -0.304 | -0.282 | 0.28 | 0.327
CC(C)CNC(=O)[C@@]1(C)c2ccccc2C(=O)N(Cc2ccccc2)[C@H]1c1ccc(CO)cc1 | 0.651 | 0.569 | 1.19 | 0.622 (inactive) | -1.21 | -1.01 | -1.56 | -2.11 | -1.88 | -1.02 | -0.205 | 0.0768 | -1.55 | -1.21 | 0.431 | -0.192 | -0.0735 | -0.327 | 0.055 | -0.905
[N-]=[N+]=Nc1ccccc1[C@@H]1OC(c2ccc(OCCCO)cc2)=N[C@]1(CCS(=O)(=O)c1ccccc1)C(=O)NCc1ccccc1 | 1.29 | 1.24 | 1.28 | 0.385 (inactive) | 1.25 | 0.309 | 0.0329 | 1.18 | -0.244 | 1.06 | 1.41 | 0.0858 | 0.343 | 2.03 | 0.603 | 0.0338 | 0.0469 | 1.6 | 2.15 | 1.9
